The structures appear in SMILES notation. About 83,000 compounds went through this panel and 20% of them were active in at least one assay; those are over-represented in the sample as a whole.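 Negative percent growth values reflect cell death: -40 means 40% of the cells present at the start died, and -100 means all died.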 Activity calls are given as the source filed them. The calls were made as follows: active = growth percent below 10; inactive = the rest.

The assay has as its system HL-60(TB) leukemia. Put plainly: NCI-60 one-dose screen, 48 h (100 = growth as untreated, 0 = no growth, -100 = all killed). Conditions: 10 µM unless noted.
Turning to `COc1cc2c(cc1[N+](=O)[O-])-c1ccc([N+](=O)[O-])cc1/C2=N/NC(N)=S`, the growth is 88.3% (inactive).

In the case of `CCC(=O)Nc1ccccc1C#C/C=C\C#Cc1ccccc1SC`, the growth is -16.2% (active). Turning to `O=C1/C(=C/c2ccc(O)cc2)Oc2ccc(Cl)cc21`, the growth was 81% (inactive). With `CCN(C(=O)c1cc2ncccc2[nH]1)[C@H]1CCC[C@@H](NCc2cccc(F)c2)C1` the figure was 130% (inactive); with `Cn1cc(-c2csc(-c3cn(C)c4ncccc34)n2)c2cc(Br)cnc21`, 83.1% (inactive). With `N#Cc1ncc(-c2cc(F)ccc2F)c(NC2CCCCCC2)n1` the figure was 86.9% (inactive).

Turning to `COC(=O)c1ccc(=O)oc1`, the growth was 96.2% (inactive). For the compound `CC(C)c1ccc(/C=N/Nc2nc3ccccc3s2)cc1`, the growth is 98% (inactive). With `O=C1CCCc2nc3sc4c(=O)n(-c5ccccc5Cl)nnc4c3cc21` the figure was 109% (inactive).

Regarding `CCOC(=O)c1cnn(CC(C)O)c1NC(=O)NCc1ccccc1C(F)(F)F` (stereo not given), the growth was 58% (inactive). With `CC1NC(=O)NC1CCCCCC(=O)O` (stereo not given) the figure was 107% (inactive); with `O=[N+]([O-])c1ccc(N2c3ccncc3Sc3ccncc32)cc1`, 102% (inactive). Regarding `COc1ccc(OC)c(Cn2cc3c(c2)-c2oncc2CC3)c1`, the growth was 13.7% (inactive).

Take `CC1(CO)CCCC1NCCNC1CCCC1(C)CO` (stereo not given): the growth was 95.2% (inactive). Take `CCCc1cc2c(cc1Br)OCO2`: the growth is 103% (inactive). As to `Cc1cc(N)cc(C)c1-c1c(Br)cc(N)cc1Br`, the growth was 10.4% (inactive). With `COC(=O)[C@]12CC[C@@H](C)[C@H](C)[C@@H]1C1=CC[C@@H]3[C@@]4(C)C(C=O)=C[C@@](C)(COS(C)(=O)=O)C4=CC[C@@]3(C)[C@]1(C)CC2` the figure was -34.8% (active); with `Cc1c(NCc2nnc3n(Cc4ccccc4)c(=O)c4c5c(sc4n23)CCCC5)c(=O)n(-c2ccccc2)n1C`, 80% (inactive).

For the compound `O=C(Nc1ccc(N2CCCCC2)c(Cl)c1)c1ccc(Br)o1`, the growth was 46.3% (inactive). With `CCN(C(=O)N1CCN(c2cc3c(cc2F)c(=O)c(C(=O)O)cn3C2CC2)CC1)c1nc(-c2ccc(C)cc2)cs1`, the growth was 7.49% (active). With `O=C(Nc1ccccc1)Oc1cccc2cccnc12` the figure was 57.3% (inactive); with `COc1ccc(-c2cnnn2-c2cc(OC)c3c(c2)OCO3)cc1`, -32% (active); with `NS(=O)(=O)c1ccc(CCN2C(=O)C3C(C2=O)C2(Cl)C(Cl)=C(Cl)C3(Cl)C2(Cl)Cl)cc1` (stereo not given), 78.4% (inactive).

`Oc1ccc(CCC2CCNc3ccccc32)cc1` (stereo not given): the growth is 86.9% (inactive). Turning to `CCN(CC)c1ccc(/C=N\NC(=O)c2cccc(Nc3ccnc(C(F)(F)F)c3)c2)c(O)c1`, the growth is 69.2% (inactive). Take `N#Cc1c(N2CCNCC2)nc2sc3cc(Cl)c(Cl)cc3n2c1=N`: the growth was 89% (inactive). Under `C=CCN1C(=O)c2ccccc2C1=O` stands 101% (inactive); under `O=C1C(Cl)=C(Nc2cccc3ccccc23)C(=O)c2ccccc21`, 71.1% (inactive). Under `Cn1cc2c(c1)-c1nc(Nc3ccccc3)ncc1CC2` stands 97.3% (inactive); under `O=C1C(Cl)=C(Nc2ccccc2)C(=O)c2ccccc21`, -19.5% (active); under `COc1cnc2c(c1)C(=O)c1c-2n(CCCNC2=NCCS2)c(=O)c2cc(Cl)ccc12`, -63.8% (active). With `Clc1ccc(SSc2ccc(Cl)cc2)cc1` the figure was 102% (inactive). On to `CCN(CCNc1ccc(C)c2sc3cc(Cl)ccc3c(=O)c12)CC(C)O` (stereo not given), for which the growth is 9.78% (active).

Take `CCOC(=O)NC(Cc1ccccc1)c1ccccc1` (stereo not given): the growth is 94.2% (inactive). With `CCOc1ccc(C2N(c3cc(OC)c(OC)c(OC)c3)C(=O)C2(F)F)cc1` (stereo not given) the figure was -16% (active). On to `N#Cc1c(N)nc2c(nnn2-c2cccc(Br)c2)c1N`, for which the growth is 95.9% (inactive). As for `Cc1cc(Cl)ccc1Nc1nc(C(F)(F)F)ccc1C(=O)N/N=C/c1c(Cl)cccc1Cl`, the growth was -26.8% (active). With `CCCCCCOC(=O)CC1=C(C)/C(=C/c2[nH]c(-c3ccc[nH]3)cc2OC)N=C1C` the figure was -42.7% (active); with `CO[C@H]1CC(O[C@@H]2/C(C)=C/C[C@@H]3C[C@@H](C[C@]4(CC[C@H](C)[C@@H](C5CCCCC5)O4)O3)OC(=O)[C@@H]3C=C(C)/C(=N/O)[C@H]4OC/C(=C\C=C\[C@@H]2C)[C@]43O)O[C@@H](C)C1O` (stereo not given in full), -48.7% (active). Under `Cc1cccc2c(=O)c3c(sc12)c(NCc1ccccc1)nc1ccccc13` stands 95.5% (inactive).

(Values after PubChem BioAssay (NCI).)
